# According to paper PMC7862700, “An all-to-all approach to the identification of sequence-specific readers for epigenetic DNA modifications on cytosine”:
# Tests used:
# Test in all cases: DAPPL (digital affinity profiling via proximity ligation, sequencing); 10 mM Tris-HCl pH 7.5, 50 mM NaCl, 1 mM DTT, 4% glycerol, room temperature, 30 min; GST-TFs on glutathione beads, 16-mer random dsDNA library, 0.1% formaldehyde crosslink after washing; high values mean tight binding
# Details in all cases: protein: recombinant; tags: N-terminal GST; dsDNA, one strand shown
# ELK4 = target: T1, ELK4 (Homo sapiens, UniProt P28324-2 1-405)
# T1 sequence: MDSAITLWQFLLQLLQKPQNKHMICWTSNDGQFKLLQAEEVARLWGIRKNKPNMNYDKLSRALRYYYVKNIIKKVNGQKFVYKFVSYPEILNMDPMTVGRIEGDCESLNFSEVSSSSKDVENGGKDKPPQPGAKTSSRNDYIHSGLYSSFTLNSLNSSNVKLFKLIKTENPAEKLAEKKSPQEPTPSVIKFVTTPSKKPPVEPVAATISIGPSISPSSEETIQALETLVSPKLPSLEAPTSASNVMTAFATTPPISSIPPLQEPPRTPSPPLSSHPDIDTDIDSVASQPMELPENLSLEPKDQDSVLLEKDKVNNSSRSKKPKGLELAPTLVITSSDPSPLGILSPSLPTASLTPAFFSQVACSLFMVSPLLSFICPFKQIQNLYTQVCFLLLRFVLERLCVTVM
# Outline: (§1)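 Yeast served to express human transcription factors as GST fusions, which were then captured on glutathione beads and labelled with DNA barcodes. Pooled with a tag-only sample, they were incubated with 200 nmole of a 16-mer random double-stranded DNA library for 30 min at room temperature in Tris/NaCl/DTT/glycerol buffer, washed, crosslinked with 0.1% formaldehyde, ligated by proximity, amplified by PCR and sequenced. Dividing each hexamer's read frequency for a factor by its frequency for the tag-only sample gives the binding signal.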
# ETV2 = target: T2, ETV2 (Homo sapiens, UniProt O00321 1-342)
# T2 sequence: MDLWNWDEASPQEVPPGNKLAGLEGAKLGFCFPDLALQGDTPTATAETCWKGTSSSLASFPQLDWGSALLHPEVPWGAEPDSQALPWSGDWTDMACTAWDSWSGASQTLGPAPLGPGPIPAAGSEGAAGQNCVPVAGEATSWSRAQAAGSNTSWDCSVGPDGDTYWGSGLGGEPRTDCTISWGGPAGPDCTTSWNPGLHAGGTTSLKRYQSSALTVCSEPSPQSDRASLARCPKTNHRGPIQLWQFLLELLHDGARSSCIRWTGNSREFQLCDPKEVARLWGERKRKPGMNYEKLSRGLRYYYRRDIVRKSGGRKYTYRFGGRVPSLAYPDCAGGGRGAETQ
# Outline: as §1
# ELF3 = target: T3, ELF3 (Homo sapiens, UniProt P78545 1-371)
# T3 sequence: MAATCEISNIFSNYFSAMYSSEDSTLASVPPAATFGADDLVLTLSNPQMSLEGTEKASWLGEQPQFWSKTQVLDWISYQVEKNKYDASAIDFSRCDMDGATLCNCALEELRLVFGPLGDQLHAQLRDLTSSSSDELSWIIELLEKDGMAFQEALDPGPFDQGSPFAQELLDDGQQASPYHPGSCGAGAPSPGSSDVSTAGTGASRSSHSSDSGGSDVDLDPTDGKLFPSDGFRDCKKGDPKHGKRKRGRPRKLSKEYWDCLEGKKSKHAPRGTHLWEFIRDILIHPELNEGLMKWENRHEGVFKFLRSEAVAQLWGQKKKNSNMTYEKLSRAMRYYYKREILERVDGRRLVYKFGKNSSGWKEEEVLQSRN
# Outline: as §1
# ETV1 = ETV1 (Homo sapiens, UniProt P50549 1-477)
# Chain of ETV1 (P50549 whole entry): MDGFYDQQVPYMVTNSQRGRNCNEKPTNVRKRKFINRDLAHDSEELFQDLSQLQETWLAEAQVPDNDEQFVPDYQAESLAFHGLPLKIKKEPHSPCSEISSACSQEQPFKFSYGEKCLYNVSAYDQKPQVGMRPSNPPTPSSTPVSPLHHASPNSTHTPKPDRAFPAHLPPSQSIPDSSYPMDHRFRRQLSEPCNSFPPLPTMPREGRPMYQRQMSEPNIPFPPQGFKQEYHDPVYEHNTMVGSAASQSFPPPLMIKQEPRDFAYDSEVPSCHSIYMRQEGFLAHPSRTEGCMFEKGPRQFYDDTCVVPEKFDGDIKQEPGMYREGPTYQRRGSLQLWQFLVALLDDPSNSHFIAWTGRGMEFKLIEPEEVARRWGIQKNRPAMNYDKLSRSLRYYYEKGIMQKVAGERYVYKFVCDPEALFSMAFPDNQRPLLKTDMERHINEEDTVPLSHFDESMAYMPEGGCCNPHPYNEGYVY
# Outline: as §1
# ERF = target: T4, ERF (Homo sapiens, UniProt P50548 1-548)
# T4 sequence: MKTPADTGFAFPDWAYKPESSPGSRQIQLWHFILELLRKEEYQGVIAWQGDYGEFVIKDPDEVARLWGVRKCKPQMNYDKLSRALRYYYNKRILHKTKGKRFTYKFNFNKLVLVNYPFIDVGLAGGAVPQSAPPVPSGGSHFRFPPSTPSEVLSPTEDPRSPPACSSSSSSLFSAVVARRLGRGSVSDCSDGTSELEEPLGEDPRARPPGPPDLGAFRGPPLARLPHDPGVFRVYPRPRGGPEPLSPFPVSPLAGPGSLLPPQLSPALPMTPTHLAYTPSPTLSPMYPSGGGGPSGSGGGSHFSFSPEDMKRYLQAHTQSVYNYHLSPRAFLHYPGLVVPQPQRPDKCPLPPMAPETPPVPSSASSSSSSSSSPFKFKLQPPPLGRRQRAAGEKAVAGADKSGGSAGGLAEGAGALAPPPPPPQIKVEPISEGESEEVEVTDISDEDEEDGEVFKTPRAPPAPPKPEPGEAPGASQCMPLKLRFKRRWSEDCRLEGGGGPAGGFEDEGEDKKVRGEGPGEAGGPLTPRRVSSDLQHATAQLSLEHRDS
# Outline: as §1
# ETV3L = target: T5, ETV3L (Homo sapiens, UniProt Q6ZN32 1-361)
# T5 sequence: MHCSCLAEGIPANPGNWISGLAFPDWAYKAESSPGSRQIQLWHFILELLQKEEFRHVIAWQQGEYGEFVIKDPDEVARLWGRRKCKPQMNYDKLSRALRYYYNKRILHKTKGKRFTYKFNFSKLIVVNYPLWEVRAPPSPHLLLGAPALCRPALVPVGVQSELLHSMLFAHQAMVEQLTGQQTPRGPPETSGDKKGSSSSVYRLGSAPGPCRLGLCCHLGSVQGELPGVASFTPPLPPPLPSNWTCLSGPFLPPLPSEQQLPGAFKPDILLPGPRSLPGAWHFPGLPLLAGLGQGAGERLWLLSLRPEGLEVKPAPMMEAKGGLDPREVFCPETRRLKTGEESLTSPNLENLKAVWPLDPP
# Outline: as §1
# ETS2 = target: T6, ETS2 (Homo sapiens, UniProt P15036 1-469)
# T6 sequence: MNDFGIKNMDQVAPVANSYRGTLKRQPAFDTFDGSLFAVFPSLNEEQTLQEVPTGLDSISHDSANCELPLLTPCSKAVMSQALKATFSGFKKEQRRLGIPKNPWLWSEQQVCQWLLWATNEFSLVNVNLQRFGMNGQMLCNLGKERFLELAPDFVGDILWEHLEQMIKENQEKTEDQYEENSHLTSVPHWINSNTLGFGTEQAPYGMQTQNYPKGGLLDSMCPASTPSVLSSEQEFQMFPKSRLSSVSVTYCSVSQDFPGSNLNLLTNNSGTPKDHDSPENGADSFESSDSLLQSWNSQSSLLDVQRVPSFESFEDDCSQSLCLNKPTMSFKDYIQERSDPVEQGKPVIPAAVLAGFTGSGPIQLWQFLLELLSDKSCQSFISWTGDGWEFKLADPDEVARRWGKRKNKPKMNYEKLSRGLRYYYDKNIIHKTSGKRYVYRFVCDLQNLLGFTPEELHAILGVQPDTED
# Outline: as §1
# ETV7 = target: T7, ETV7 (Homo sapiens, UniProt Q9Y603 1-341)
# T7 sequence: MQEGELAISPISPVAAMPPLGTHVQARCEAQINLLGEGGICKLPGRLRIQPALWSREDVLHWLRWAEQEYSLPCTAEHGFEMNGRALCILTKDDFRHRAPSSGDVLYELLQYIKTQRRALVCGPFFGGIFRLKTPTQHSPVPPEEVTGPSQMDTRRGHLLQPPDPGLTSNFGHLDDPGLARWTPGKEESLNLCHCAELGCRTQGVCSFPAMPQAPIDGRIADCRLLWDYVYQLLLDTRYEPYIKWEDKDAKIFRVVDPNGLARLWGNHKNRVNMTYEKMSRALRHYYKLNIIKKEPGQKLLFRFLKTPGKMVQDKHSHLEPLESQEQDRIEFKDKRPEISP
# Outline: as §1
# ETV3 = target: T8, ETV3 (Homo sapiens, UniProt P41162-2 1-143)
# T8 sequence: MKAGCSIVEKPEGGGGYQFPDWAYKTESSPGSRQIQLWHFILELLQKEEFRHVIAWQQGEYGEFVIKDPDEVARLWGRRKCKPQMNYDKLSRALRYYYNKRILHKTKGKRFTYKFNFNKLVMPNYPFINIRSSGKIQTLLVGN
# Outline: as §1
# ETV6 = ETV6 (Homo sapiens, UniProt P41212 1-452)
# Chain of ETV6 (P41212 whole entry): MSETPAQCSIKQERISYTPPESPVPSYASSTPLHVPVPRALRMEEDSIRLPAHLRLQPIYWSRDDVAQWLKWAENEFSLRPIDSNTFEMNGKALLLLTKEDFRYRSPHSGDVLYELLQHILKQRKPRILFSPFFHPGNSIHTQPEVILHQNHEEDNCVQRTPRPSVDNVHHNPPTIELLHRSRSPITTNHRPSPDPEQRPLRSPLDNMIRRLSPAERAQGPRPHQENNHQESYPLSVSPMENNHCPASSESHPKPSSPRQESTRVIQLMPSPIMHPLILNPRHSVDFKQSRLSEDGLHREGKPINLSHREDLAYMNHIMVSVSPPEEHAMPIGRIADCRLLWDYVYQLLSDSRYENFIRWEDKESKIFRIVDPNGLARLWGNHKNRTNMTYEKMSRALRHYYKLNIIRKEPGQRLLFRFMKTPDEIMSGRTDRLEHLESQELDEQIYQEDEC
# Outline: as §1
sequence,measurement,setting,value
TGATTA,binding signal,ELK4,"1.16 fold enrichment (6-mer frequency, TF over GST control)"
same,binding signal,ETV2,"1.07 fold enrichment (6-mer frequency, TF over GST control)"
same,binding signal,ELF3,"1.18 fold enrichment (6-mer frequency, TF over GST control)"
same,binding signal,ETV1,"1.09 fold enrichment (6-mer frequency, TF over GST control)"
same,binding signal,ERF,"1.16 fold enrichment (6-mer frequency, TF over GST control)"
same,binding signal,ETV3L,"1.07 fold enrichment (6-mer frequency, TF over GST control)"
same,binding signal,ETS2,"1.03 fold enrichment (6-mer frequency, TF over GST control)"
same,binding signal,ETV7,"1.05 fold enrichment (6-mer frequency, TF over GST control)"
same,binding signal,ETV3,"1.08 fold enrichment (6-mer frequency, TF over GST control)"
same,binding signal,ETV6,"1.06 fold enrichment (6-mer frequency, TF over GST control)"
